# Assay outcomes from PubChem.
# Sm TGR inh = blocks Schistosoma mansoni thioredoxin glutathione reductase | Q962Y6 | purified TGR, DTNB reduction, TNB absorbance 405 nm | Potency, µM (titrated, usually from 114 µM), inactives show top-dose activity change, negative = inhibition, hits mostly inhibitors | 3% of 360,000 active | AID 485364; note: nearly all actives have a fitted effect of over 60% in size
#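 First, TGR (20 nM dispensed) and NADPH were mixed with compound. Second, a 15 min room-temperature incubation followed. Third, further NADPH and then DTNB were added to start the reaction. Finally, TNB absorbance was monitored kinetically.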
# RE007 growth inh = less growth of the S. pombe RE007 Vpr strain; Potency, µM (highest dose often 92.2 µM), for the others: at the highest dose activity change, negative = less growth, actives largely listed as inhibitors; S. pombe RE007 Vpr strain, BacTiter-Glo ATP luminescence, 24 h; 0.21% of 360,000 active; active = well fitted falling curve with a large enough effect; inconclusive = small, poorly fitted or top-dose-only effect; inactive = no such curve, though single readings can be large or run the other way; note: nearly all actives have a fitted effect of over 50% in size
#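 Fission yeast strain RE007, carrying one chromosomally integrated HIV-1 vpr copy, was seeded at OD 0.01 in PMG+AL medium with 23 nL pinned compound. After 24 h at 30 °C and 99% humidity, viability was read by BacTiter-Glo luminescence.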
# AmpC inh detg = inhibitors of E. coli AmpC beta-lactamase with detergent; AmpC hydrolysis of nitrocefin, absorbance 480 nm, 0.01% Triton; P00811; Potency, µM (doses to about 114 µM), for the others: top-dose activity change, negative = inhibition, hits mostly inhibitors; 0.041% of 370,000 active;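 note: 0% = no-compound wells and -100% = no-enzyme wells; nearly all actives have a fitted effect of over 25% in size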
# Target sequence (P00811 whole entry, looked up): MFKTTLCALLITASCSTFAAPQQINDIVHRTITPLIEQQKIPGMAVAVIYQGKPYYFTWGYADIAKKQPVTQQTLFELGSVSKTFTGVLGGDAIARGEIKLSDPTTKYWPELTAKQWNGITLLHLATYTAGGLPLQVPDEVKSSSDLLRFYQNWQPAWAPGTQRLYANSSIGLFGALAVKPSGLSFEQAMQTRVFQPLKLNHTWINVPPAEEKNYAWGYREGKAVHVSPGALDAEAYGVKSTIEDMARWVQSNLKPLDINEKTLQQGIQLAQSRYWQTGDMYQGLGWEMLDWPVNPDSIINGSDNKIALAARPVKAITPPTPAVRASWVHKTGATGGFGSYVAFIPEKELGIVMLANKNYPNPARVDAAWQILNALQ
#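 AmpC (5.3 nM in the dispensed reagent) in 20 mM phosphate pH 7.0 with 0.01% (detergent screen) or 0.0001% Triton X-100 was preincubated with compounds for 15 min at room temperature. Nitrocefin was then added from an 800 uM solution, and hydrolysis was followed at 480 nm.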
# FBPA Giardia inh = Giardia lamblia aldolase inhibition | 0.71% of 290,000 active | purified Giardia FBPA | Potency, µM (titrated, usually from 59.6 µM), inactives show at the highest dose activity, negative = inhibition, hits mostly inhibitors | A8B2U2; note: nearly all actives have a fitted effect of over 55% in size
# Target sequence (A8B2U2 whole entry, looked up): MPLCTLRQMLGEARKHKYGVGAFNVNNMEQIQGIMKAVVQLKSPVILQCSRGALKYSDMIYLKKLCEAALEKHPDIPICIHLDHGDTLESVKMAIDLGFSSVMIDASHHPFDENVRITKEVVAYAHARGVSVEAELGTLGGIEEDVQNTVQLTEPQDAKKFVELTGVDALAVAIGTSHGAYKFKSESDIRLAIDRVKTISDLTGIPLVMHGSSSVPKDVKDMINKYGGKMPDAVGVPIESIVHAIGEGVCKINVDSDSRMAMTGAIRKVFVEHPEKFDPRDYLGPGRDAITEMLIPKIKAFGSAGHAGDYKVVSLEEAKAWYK
#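 40 nM FBPA preincubated 10 min at RT with compound (up to 57.5 uM final), then substrate plus GAPDH/TPI/NAD/arsenate coupling and diaphorase/resazurin added. Fluorescence read after 20 min at RT, 525/598 nm.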
# AmpC no deterg = AmpC beta-lactamase inhibition without detergent. P00811. 0.52% of 330,000 active. AID 485341. AmpC nitrocefin hydrolysis, absorbance 480 nm, 0.0001% Triton. Potency, µM (titrated, usually from 57.1 µM), for inactives: at the highest dose activity change, negative = inhibition, actives largely listed as inhibitors;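 note: plate controls were no compound for no effect and no enzyme for full effect; nearly all actives have a fitted effect of over 20% in size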
#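 20 mM phosphate pH 7.0 + 0.01% (detergent screen) or 0.0001% Triton X-100; 5.3 nM AmpC reagent; cpd preinc 15 min RT; nitrocefin (800 uM stock) to start; A480 q20 s × 4 min; Activity was normalised to no-enzyme and no-compound control wells.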
# * marks the source's active call; other numbers are inactive results; ? = inconclusive; nt = no result shown. An excerpt weighted towards active compounds, which were near 3.4% of everything screened. Unless noted, calls come from the whole dose curve; as a rule, active = well fitted curve in the direction sought with a large enough effect; inconclusive = small, poorly fitted or top-dose-only effect, or another doubt; inactive = no such curve, though single readings can be large; an effect the other way counts as inactive or inconclusive. Unless noted, % is set by controls: 0 for no effect and ±100 for the full control effect; potency is the fitted concentration of half-maximal effect.
SMILES,Sm TGR inh,RE007 growth inh,AmpC inh detg,FBPA Giardia inh,AmpC no deterg
COc1ccccc1N1CCN(C2CC(=O)N(c3cccc(Cl)c3)C2=O)CC1 (stereo not given),39.8µM*,?,?,-17.9%,35.2%
COc1ccc(-c2c3c(=O)n(C)c(=O)n(C)c3cn2-c2ccccc2)cc1,-15.7%,-2.4%,?,-13.2%,21.1%
C=CCSc1nnc2c(n1)OC=Nc1ccc(Br)cc1-2,7.94µM*,-9.4%,2.2%,10.2%,-18.5%
Cc1cccc(C)c1OCc1n[nH]c(=S)o1,31.6µM*,-3.6%,0.0%,-17.6%,-15.3%
COc1cc(O)c(C=NN2C(=O)CSC2=S)c(OC)c1,nt,7.7%,nt,nt,nt
COc1ccc(C(=O)NCc2nnc(SCC(=O)NCc3ccco3)o2)cc1OC,-23.1%,38.9%,2.3%,nt,-4.3%
CC1(C)Cc2c(C#N)c(OCC(=O)c3ccc(Cl)cc3)nc(-c3ccoc3)c2CO1,39.8µM*,-0.1%,?,-0.1%,-15.3%
O/C=c1\ccc2cccc3nc(C(F)(F)F)nc1c23,3.16µM*,-11.4%,1.2%,?,12.6µM*
Cc1cc(C)c(NC(=O)c2ccc3nccnc3c2)c(C)c1,0.8%,2.3%,-16.4%,nt,-25.0%
CCOC(=O)COc1cc(-n2c(=S)[nH]c3ccccc3c2=O)c(Cl)cc1Cl,0.4%,-18.6%,?,-10.7%,17.8µM*
COc1ccccc1-n1c(SCC(=O)NC2CCS(=O)(=O)C2)nc2ccccc2c1=O (stereo not given),-15.8%,-9.3%,5.5%,nt,-14.3%
Cc1ccc(S(=O)(=O)/C(C#N)=C/c2ccccc2OCc2ccccc2)cc1,-1.8%,9.0%,-13.4%,-7.0%,-49.0%
CC(C)(C)c1ccc(C[C@H](C(=O)O)N2C(=O)c3ccc(C(=O)O)cc3C2=O)cc1,-3.2%,nt,?,?,-26.4%
COc1ccc(C(=O)N2CCCC(CO)(Cc3ccccc3C)C2)o1 (stereo not given),44.7µM*,3.2%,-9.4%,nt,37.1%
Cc1oc(-c2ccccc2F)nc1CS(=O)(=O)CC(=O)NCc1ccco1,22.4µM*,6.0%,-14.4%,3.8%,-4.6%
Cc1cccc(C)c1NC(=O)/C(=C/c1ccco1)c1ccccc1,31.6µM*,2.1%,-0.9%,-23.7%,-24.5%
CCOC(=O)N1CCN(CC(O)COC2CC(C)CC(C)(C)C2)CC1 (stereo not given),-8.4%,-4.7%,-12.3%,-9.6%,98.7%
CCOc1ccc(/C(C)=N/N2C(=O)C(CC(=O)Nc3ccc(OC)cc3[N+](=O)[O-])SC2=Nc2cccc(C)c2C)cc1 (stereo not given),17.8µM*,14.9%,-1.8%,-1.1%,-24.1%
CCCc1cc(C(=O)Nc2cccc(C(C)=O)c2)no1,5.6%,-0.2%,2.9%,-4.7%,-7.1%
Cc1ccc(O)c(CP(=O)(c2ccccc2)c2ccccc2)c1,8.4%,9.7%,-7.7%,-4.1%,-30.3%
COc1ccc(N2CCN(C(c3cc(OC)ccc3OC)c3nnnn3Cc3ccco3)CC2)cc1 (stereo not given),-32.0%,0.6%,-1.4%,?,57.8%
Cc1ccccc1-c1nc(CN2CCC(C(=O)N3CCC(C(N)=O)CC3)CC2)c(C)o1,-20.2%,-11.2%,?,6.0%,11.2µM*
Cc1ccccc1N(CC(=O)NCc1ccco1)C(=O)CNS(=O)(=O)c1ccc(F)cc1,39.8µM*,9.0%,-5.7%,nt,1.4%
CCC1C(=O)NCCN1Cc1nc(-c2ccc(C)s2)oc1C (stereo not given),39.8µM*,6.6%,5.5%,-4.5%,5.1%
O=C(CCN1CCOCC1)NCc1ccccc1,0.8%,-10.3%,?,?,-8.3%
SMILES,Sm TGR inh,RE007 growth inh,AmpC inh detg,FBPA Giardia inh,AmpC no deterg
CSc1nsc(/C=C/Nc2ccc(F)cc2)c1C#N,-14.5%,5.2%,0.1%,?,-46.0%
CCC1CCCCN1S(=O)(=O)c1ccc(C(=O)Nc2sc3c(c2C(N)=O)CCC3)cc1 (stereo not given),35.5µM*,nt,-3.7%,nt,nt
COc1ccc(NC(=O)c2sc3nc[nH]c(=O)c3c2C)cc1OC,24.2%,nt,5.7%,nt,nt
Cc1cccc(NC(=O)c2c(O)c3ccccc3[nH]c2=O)c1,-11.8%,8.5%,-10.4%,10.0%,1.3%
O=Cc1ccc2noc(-c3ccc(Cl)cc3)c2c1,50.1µM*,-30.0%,2.5%,-0.6%,-21.4%
O=C(/C=C/c1ccccc1)c1cc(Br)ccc(=O)c1O,3.16µM*,-22.1%,?,-17.7%,-48.4%
O=C1CC(Nc2ccc(N3CCOCC3)cc2)C(=O)N1Cc1ccccc1 (stereo not given),20µM*,?,?,-1.1%,-26.2%
CC(C)Cc1nc2n[nH]c(N)c2c2c1CCC2,?,12.0%,-3.6%,-10.3%,-14.5%
Cc1ccc(C(c2c(O)cc(C)n(Cc3ccco3)c2=O)N2CCC(C)CC2)cc1 (stereo not given),10µM*,nt,20.1%,nt,nt
CN1CCCN(Cc2ccc(Cl)cc2Cl)CC1,6.8%,-7.7%,-3.9%,19.9µM*,-0.2%
COc1ccc(NC(=O)CC2(CC(=O)N3CCOCC3)CCCC2)cc1Cl,-7.5%,-24.1%,-2.2%,nt,39.2%
O=C(NCC1c2ccccc2CCN1C(=O)CN1CCOCC1)C1CCCCC1 (stereo not given),-30.7%,3.9%,-3.1%,-6.0%,20.4%
S=C(Nc1ccc2nsnc2c1)NC1CCCCC1,?,0.2%,-5.6%,1.77µM*,-21.1%
CCN(CC)c1ccc(NC(=O)c2nc3nc(C)cc(C(F)F)n3n2)cc1,-3.8%,-10.4%,8.8%,-21.4%,3.16µM*
OCCN1CCN(Cc2nc(-c3cccc(Cl)c3)no2)CC1,-10.8%,-0.4%,6.3%,-1.1%,2.5%
COc1cc(C=C2C(=O)C=CC2=O)ccc1O,nt,2µM*,nt,nt,nt
O=C1CSC(=S)N1N=Cc1ccccc1O,nt,0.0%,nt,nt,nt
COc1cc(CN(C)CC(=O)c2[nH]c(C)c(C(C)=O)c2C)ccc1OC(F)F,22.4µM*,-8.2%,-3.2%,-12.9%,-5.0%
COc1ccc(N2C(=O)CC(Sc3ncccc3C(=O)O)C2=O)cc1 (stereo not given),?,-4.9%,-0.5%,3.6%,-14.8%
CC(=O)Nc1ccc(-c2nn[nH]n2)cc1,13.1%,14.0%,-4.1%,-3.2%,-1.3%
O=C(O)c1cc2nccc(-c3ccco3)n2n1,?,-8.8%,-1.5%,-8.0%,-8.3%
Cc1ccc(S(=O)(=O)NCC(=O)N(CC(=O)NCC2CCCO2)c2ccc(Cl)cc2)cc1 (stereo not given),-2.3%,-2.5%,?,12.0%,84.6%
N#CC1(NC(=O)COC(=O)c2cc([N+](=O)[O-])ccc2N2CCCC2)CCCCC1,-1.4%,-0.7%,?,nt,11.8%
C1CCc2nc3c(nc2C1)CCCC3,-2.6%,13.9%,-2.5%,5.8%,6.9%
Fc1ccccc1CNCCc1ccc2c(c1)OCO2,10µM*,-3.5%,-9.7%,?,-22.1%
